Source: PubChem
This is a sample that favours compounds with a hit; in the whole collection about 21% have one here.
NS1 inh: blocks influenza NS1 protein function; Potency, µM (titrated, usually from 46.1 µM), for the others: at the highest dose activity, positive = more growth; 0.4% of 270,000 active; calls by dose curve; note: potency is the fitted concentration of half-maximal effect; actives are rising curves; nearly all actives have a fitted effect of over 50% in size
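OD600 was taken as the measure of yeast growth restored by compound in an NS1-expressing S. cerevisiae strain. Cells had been washed out of glucose medium and diluted 1:100 into galactose -URA medium, pH 6.0.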
Pf growth 96h: P. falciparum growth inhibition at 96 hours; 6.9% of 320,000 active; Potency, µM (titrated, usually from 28.7 µM), for inactives: at the highest dose activity change, negative = inhibition, actives largely listed as inhibitors; AID 504834; P. falciparum luciferase reporter growth, 96 h; note: potency is the fitted concentration of half-maximal effect; % is set by controls: 0 for no effect and ±100 for the full control effect
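Luminescence readout: decreased luciferase signal marks inhibited growth of reporter-expressing P. falciparum in infected red cells (2% hematocrit, 0.05% parasitemia final), exposed to compound two generations (96 h, 37 C, 5% CO2).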
Shiga toxin inh: blocks Shiga toxin action in Vero cells | AID 2315 | 9.2% of 290,000 active | Vero cells, Shiga toxin protein synthesis inhibition reporter | inhibition, % at 38.7 µM; in the data active = inhibition mostly above about 28%, no sharp cut-off; inactive = mostly below about 43%; note: 0% is about no effect
FBPA Giardia inh: Giardia lamblia aldolase inhibition; A8B2U2; purified Giardia FBPA; Potency, µM (series often up to 59.6 µM), for inactives: at the top dose activity, negative = inhibition, usual class: inhibitors; 0.71% of 290,000 active; AID 2451; note: potency is the fitted concentration of half-maximal effect; % is set by controls: 0 for no effect and ±100 for the full control effect; nearly all actives have a fitted effect of over 55% in size
Target sequence (A8B2U2 whole entry, looked up): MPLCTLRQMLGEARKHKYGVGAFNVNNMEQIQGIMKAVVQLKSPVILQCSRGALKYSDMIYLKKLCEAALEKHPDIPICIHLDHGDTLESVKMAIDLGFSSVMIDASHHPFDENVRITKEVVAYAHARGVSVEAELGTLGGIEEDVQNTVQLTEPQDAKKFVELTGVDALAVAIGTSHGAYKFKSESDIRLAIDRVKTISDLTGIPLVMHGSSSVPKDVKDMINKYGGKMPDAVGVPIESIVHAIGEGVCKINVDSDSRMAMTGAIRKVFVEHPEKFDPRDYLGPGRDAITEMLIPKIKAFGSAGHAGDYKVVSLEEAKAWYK
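Giardia FBPA (40 nM reagent) was preincubated 10 min at RT with compound (up to 57.5 uM final), then substrate plus GAPDH/TPI/NAD/arsenate coupling system with diaphorase/resazurin was added; resorufin fluorescence (525/598 nm) was read after 20 min.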
Cycloheximide cs: counter-screen hit for Shiga toxin inhibitors, cycloheximide. cell reporter, cycloheximide protein synthesis inhibition counterscreen. max response, %. 12% of 300,000 active. AID 2314; in the data active = max response mostly above about 13%, no sharp cut-off; inactive = mostly below about 14%; note: read at 38.3 µM for the half of the compounds with a filed dose; 0% is about no effect
Pf growth 48h: inhibits P. falciparum growth in the first generation, 48 h; P. falciparum luciferase growth in erythrocytes, 48 h; 5.9% of 310,000 active; Potency, µM (highest dose often 28.7 µM), for the others: top-dose activity change, negative = inhibition, usual class: inhibitors; note: potency is the fitted concentration of half-maximal effect; % is set by controls: 0 for no effect and ±100 for the full control effect
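In quantitative HTS format, infected erythrocytes bearing luciferase-reporter parasites were treated for a single generation at 37 C. Luminescence after adding detection reagent served as the growth measure.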
* marks the source's active call; other numbers are inactive results; ? = inconclusive; . = not tested or not shown; [ ] = remark or other dose. Unless noted, calls come from the whole dose curve; as a rule, active = well fitted curve in the direction sought with a large enough effect; inconclusive = small, poorly fitted or top-dose-only effect, or another doubt; inactive = no such curve, though single readings can be large; an effect the other way counts as inactive or inconclusive.

SMILES	NS1 inh	Pf growth 96h	Shiga toxin inh	FBPA Giardia inh	Cycloheximide cs	Pf growth 48h
COc1cc(/C=C2\CC/C(=C\c3cc(OC)c(O)c(OC)c3)C2=O)cc(OC)c1O	13.9%	6.57µM*	-11.0	1.58µM*	1.4	?
COc1cccc(CN(Cc2ccco2)C(c2ccc(F)cc2)c2nnnn2C(C)(C)C)c1 (stereo unspecified)	-32.5%	?	17.3	-4.4%	8.6	1.65µM*
CN1CCN(c2nc(-c3cccnc3)nc3ccccc23)CC1	-1.3%	-19.6%	-8.0	1.9%	0.9	?
N#CC1=C(N)N(c2ccc(F)cc2)C2=C(C1c1ccc(O)cc1)S(=O)(=O)CC2 (stereo unspecified)	.	-34.4%[5.75 µM]	8.9	?	-3.7	?
CC(NC1CCCCC1)C(=O)NN=C(c1ccccc1)c1ccccc1 (stereo unspecified)	-6.5%	-28.7%	-11.3	0.7%	-2.0	-14.5%
O=c1cc(/C=C/c2cccs2)[nH]c2ccccc12	-7.7%	.	52.4	-11.6%	17.8	9.28µM*
COc1cccc(C2=Nn3c(nnc3-c3ccccc3OC)SC2)c1	.	.	2.0	?	-1.5	.
ClCC[N+]12CC[N+](CCCl)(CC1)C2 (tested in a mixture with another compound)	7.7%	.	.	.	.	.
CC(=O)Nc1ccn(C2OC(C(COC(C)=O)NC(=O)C3CCCN3C(=O)OC(C)(C)C)C(OC(C)=O)C2OC(C)=O)c(=O)n1 (stereo unspecified)	.	.	-5.9	4.9%	-4.9	.
CN1CCCC2(CCN(C(=O)c3cccc(F)c3)CC2)C1	.	.	.	1.6%	.	.
CCCS(=O)(=O)c1nc(S(=O)(=O)c2ccc(Cl)cc2)c(N2CCC(O)CC2)s1	1.5%	?	-2.8	-8.4%	-1.6	-11.7%
O=C(c1cnn(C(=O)c2cccc(S(=O)(=O)N3CCOCC3)c2)c1)c1ccccc1O	.	-0.6%	-6.7	1.7%	2.3	20.6%
CCCC(=O)Nc1ccc(C(=O)Nc2cccc(OC)c2)cc1	28.3%	85.1%	67.5*	-1.1%	46.9*	91.5%
O=C(C[n+]1cccc(O)c1)Nc1ccc(Br)cc1	15.7%	5.8%	-5.1	7.0%	-3.2	0.0%
Nc1ccc(N2CCCCC2)c(Cl)c1	2.6%	?	-5.8	-3.7%	-2.4	-1.4%
O=C(Cc1ccccc1)N1CCN(Cc2cccc(Br)c2)CC1	-6.0%	-25.5%	-2.1	?	-1.6	14.8%
COc1ccc(-c2nc3ccccc3c(=O)n2-c2cccnc2)cc1	6.6%	?	-17.9	4.2%	-3.7	1.9%
O=C(Nc1ncc(Cc2cccc([N+](=O)[O-])c2)s1)c1ccco1	-4.6%	17.5%	101.7*	-3.2%	29.5*	71.1%
CCC(C)Nc1nc(Cl)nc(NCCOc2ccccc2)n1 (stereo unspecified)	-13.3%	?	30.6	0.2%	33.3*	4.7%
CCOC(=O)c1c(NC(=O)c2ccc(C)cc2)sc2c1CC(C)(C)NC2(C)C	2.2%	39.5%	-3.4	4.5%	-3.6	34.4%
O=C(Nc1ncc(Cc2ccccc2)s1)C1=NCCN1	-5.3%	17.2%	58.0*	?	15.5	16.1%
O=C(Nc1ccccc1)OC[C@H](CN1CCCCC1)OC(=O)Nc1ccccc1	.	2.9%[12.8 µM]	.	-1.3%[21.7 µM]	.	-14.7%[12.8 µM]
COc1ccccc1OCCCn1cc(C(=O)C2CC2)c2ccccc21	7.3%	?	7.1	-8.5%	1.0	11.7µM*
CC(=O)c1c(C)[nH]c(C(=O)Nc2cc(S(=O)(=O)N3CCCCC3)ccc2C)c1C	.	13.1µM*	.	.	.	13.1µM*
CCOc1ccccc1NC(=O)CSc1nnc(CNC(=O)COc2ccc(Cl)cc2)o1	-14.2%	10.4µM*	46.4	3.1%	-3.1	6.1%
SMILES	NS1 inh	Pf growth 96h	Shiga toxin inh	FBPA Giardia inh	Cycloheximide cs	Pf growth 48h
Cc1cccc(-n2c(Cc3ccccc3)nnc2SCc2ccc([N+](=O)[O-])cc2)c1	-8.9%	7.38µM*	-6.3	-2.1%	-3.2	?
COc1ccc(N/C=C/C(=O)c2ccc(Oc3ncccn3)cc2)cc1	2.2%	5.8%	10.9	-0.6%	10.2	15.2%
COCCCNc1nc2c(-c3ccc(Cl)cc3)nnn2c2ccccc12	9.4%	11.7µM*	-13.3	1.1%	-4.2	-0.6%
O=C(CCl)N(Cc1cc(=O)[nH]c2ccccc12)c1ccccc1	2.5%	10.4µM*	-6.7	-1.1%	-2.5	10.4µM*
COc1cccc(-c2cc(C(=O)NCCc3ccccc3)no2)c1	-0.7%	14.9%	-14.9	-0.4%	-6.3	.
Cc1occc1C(=O)Nc1ccc2ccccc2c1	-143.5%	?	113.0*	-11.6%	42.6*	176.1%
O=C(c1cccc(OC2CCN(Cc3cccc(OCCO)c3)CC2)c1)N1CCCC1	-3.5%	8.28µM*	-5.6	.	-3.6	-23.9%
Cc1sc2ncnc(Sc3nnc4sc5ccccc5n34)c2c1C	-4.4%	?	-3.7	-4.4%	-1.3	2.94µM*
C=CCNC(=O)C(=O)Nc1cc2c3c(c1)CCC(=O)N3CCC2	-11.3%	-2.8%	37.8	.	-2.0	-11.7%
Cc1ccc(N(C)S(=O)(=O)c2ccc(-c3ccc(=O)[nH]n3)s2)cc1C	14.7%	15.6%	-2.6	.	-7.9	6.4%
CC(C)COC(=O)CCNc1n[nH]c(=O)[nH]c1=O	19.3%	9.28µM*	1.3	1.2%	-0.6	0.0%
CC(C(=O)c1c[nH]c2ccccc12)N1CCc2ccccc2C1 (stereo unspecified)	-9.0%	2.94µM*	32.7	-29.4%	0.6	?
COc1ccc(N(CC(=O)Nc2cccc(C(C)=O)c2)S(=O)(=O)c2ccc(NC(C)=O)cc2)cc1	-1.1%	?	-1.8	10.0%	-2.4	-4.3%
COc1cccc(C(=O)C2CCCN(Cc3cccc(C)n3)C2)c1 (stereo unspecified)	1.1%	?	23.3	-3.6%	1.0	2.94µM*
COc1ccc(C(=O)Nc2ccccc2C(=O)N/N=C/c2cccc3ccccc23)cc1	3.1%	-2.0%	119.2*	-1.4%	31.0*	25.6%
Cc1cccc(NC(=O)[C@@H](NC(=O)N2C[C@H]3C[C@@H](C2)c2cccc(=O)n2C3)C(C)C)c1	22.1%	5.22µM*	-4.1	10.4%	1.7	17.7%
CO[C@H]1COC(=O)[C@H]2CCCN2C(=O)C/C=C\[C@@H](C)[C@H](OC)COC(=O)C/C=C\[C@@H]1C	.	.	.	0.5%[12.9 µM]	.	.
CCOC(=O)/C=C1\CN(C(C)c2ccccc2)S(=O)(=O)c2ccccc21 (stereo unspecified)	5.2%	-25.8%	-10.0	4.3%	1.0	-3.2%
CCCCOC(=O)c1sc2nc(C)cc(C)c2c1N	-60.4%	156.0%	47.8*	-28.5%	27.1*	136.5%
